Source: ChEMBL document CHEMBL4513216, “Probing the Open Global Health Chemical Diversity Library for Multistage-Active Starting Points for Next-Generation Antimalarials” (ACS Infect Dis, 2020)
The whole screen tested about 68,000 compounds, of which about 2,700 (4%) showed an effect of 50% or more. Many of the other results were omitted from the sample, so strong results are more common in it than they were.

system: Plasmodium berghei; test: Screen against P. berghei liver stage (PbLuc), transformed with Luciferase, at 2uM; format: functional, HepG2; conditions: tested at 2 uM

Row | Compound | INHIBITION
1 | CS(=O)(=O)c1cn[nH]c1C1CCCN1C(=O)c1cccnc1 (stereo not drawn) | 10.3%
2 | CC(C)NC(=O)CCNC(=O)CCc1cc(Cl)cs1 | -31.42%
3 | Cc1nnc(C2CCN(C(=O)c3ccsc3)CC2)s1 | 7.68%
4 | Cc1cccc(N2CCN(C(=O)NC(C)c3nncn3C)CC2)c1 (stereo not drawn) | 48.64%
5 | CS(=O)(=O)c1ccc(Cl)c(NC(=O)NCCC2=CCCCC2)c1 | 36.66%
6 | CNC(=O)C(C)CNC(=O)c1coc(COc2cccc(F)c2F)n1 (stereo not drawn) | 16.32%
7 | COc1ccc2c(ccn2CCCN)c1 | -19.92%
8 | CN(C)CCn1c2c(ccc1=O)CCN(Cc1cnn(C)c1)CC2 | 19.16%
9 | Cc1noc2ncc(C(=O)NCC3CCN(C(C)C)C3)cc12 (stereo not drawn) | -5.2%
10 | COCCc1noc(CN2CCCC(Cn3nc(C)nc3C)C2)n1 (stereo not drawn) | 30.91%
11 | CC(=O)NCCNC(=O)C1(Oc2cccnc2C)CCNCC1 | 53.19%
12 | O=C(NCCOc1ccc(Cl)cn1)Nc1nccs1 | 50.61%
13 | COc1ccc(-c2nnsc2C(=O)N2CCSCC2)cc1 | -20.55%
14 | Cc1nn(C)cc1C(=O)N1CCCn2nc(CN3CC[C@H](F)C3)cc2C1 | -11.76%
15 | CCN1C[C@H]2CCN(C(=O)Cc3cccc(OC)c3)CC[C@H]2S1(=O)=O | -8.72%
16 | Cc1nc(CN2CCc3ncnc(-c4ccsc4)c3CC2)cs1 | 8.62%
17 | Cn1cc(CC2CC(=O)N(Cc3ccc(Cl)cc3)C2=O)cn1 (stereo not drawn) | 29.4%
18 | N#CCCn1nc(C(F)(F)F)c2c1CCC2 | 10.83%
19 | Cc1ccc(CN2C[C@@H]3COC[C@H](NS(C)(=O)=O)[C@@H]3C2)s1 | 8.88%
20 | O=C(N[C@@H]1CN(Cc2cccs2)[C@@H]2CCCO[C@@H]21)C1CC1 | 8.91%
21 | CN(C)c1cc(CNC(=O)CC2CCCCC2)ccn1 | 55.33%
22 | Cc1nc(-c2ccncc2)ncc1C(C)NC(=O)Cn1ccccc1=O (stereo not drawn) | 10.02%
23 | COc1cnc(N2CCCC(c3ncc[nH]3)C2)nc1 (stereo not drawn) | 6.39%
24 | Fc1cnc(N2CC3(CCN(Cc4ccsc4)C3)C2)nc1 | 34.48%
25 | c1cnc(N2CC3(CCN(C4CCOCC4)CC3)c3ccccc32)nc1 | -23.45%
26 | Cc1nc(O)c2nnn(C[C@H]3CCCN3C(=O)c3ccccc3C)c2n1 | 83.57%
27 | CC(C)c1ncncc1C(=O)N1CCCN(Cc2ccccc2)CC1 | 56.02%

Row | Compound | INHIBITION
28 | CNC(=O)[C@@H]1C[C@@H](n2cc(-c3ccc(CN4CC=CC4)cc3)nn2)CN1 | -21.75%
29 | O=C(NCc1cncc2c1CCN(CC1CCOC1)C2)c1ccco1 (stereo not drawn) | 7.33%
30 | N#CCSCCCN1CCC(C(=O)N2CCCCCC2)CC1 | -28.22%
31 | CC(C(=O)NCc1ccc(N2CCN(C)CC2)nc1)n1cccn1 (stereo not drawn) | 23.16%
32 | O=C(C1CC1)N1CCCC1c1nnc2n1CCCCC2 (stereo not drawn) | 58.29%
33 | CS(=O)(=O)NC1CC(=O)N(c2ccccc2Cl)C1 (stereo not drawn) | 34.28%
34 | CCN1CCC2(CC1)OCCN2C(=O)c1cc(Cl)c(OC)c(Cl)c1 | 19.62%
35 | Cn1ccnc1CN(CCO)C(=O)c1cc2ccccc2o1 | 22.27%
36 | CN(Cc1cccnc1)C1CC2(CCN(Cc3ccccn3)CC2)C1 | 27.9%
37 | CCOc1cc(C(=O)N2CCCC(c3noc(C(C)C)n3)C2)ccn1 (stereo not drawn) | 64.16%
38 | O[C@]12CCNC[C@H]1CN(c1ccnc3ccccc13)CC2 | 16.35%
39 | O=C1NCCN1C1CCN(CC(O)c2ccccc2F)CC1 (stereo not drawn) | -54.48%
40 | CN1CCc2nc(C3CCCN(S(=O)(=O)c4ccccc4)C3)ncc2C1 (stereo not drawn) | 64.55%
41 | Cc1ccc(C(=O)NCCN2CCOCC2)cc1N(C)S(C)(=O)=O | 70.2%
42 | COCc1c(C(=O)N2CCCC(C(=O)c3ccccc3)C2)noc1C (stereo not drawn) | 10.1%
43 | COc1ccc(Cl)cc1NCCC(=O)NCCNc1cnccn1 | -22.83%
44 | CC(=O)N1CCN(C(=O)Cc2cnc(-c3c(Cl)cccc3Cl)s2)CC1 | 25.61%
45 | CCc1nc(C2CCCN(C(=O)c3ccc(OC(C)C)nc3)C2)no1 (stereo not drawn) | 54.92%
46 | Fc1ccc(Cc2cnc(C3CCCN3)cn2)cc1 (stereo not drawn) | -2.89%
47 | Cc1ccccc1-c1cc(NC(=O)NC2CC2)n(CCO)n1 | 57.75%
48 | COc1ccc(OCc2cc(C(=O)N3CCC(O)CC3)n[nH]2)c(Cl)c1 | 8.57%
49 | O=C(C1CCCC1)N1CCC2(CC1)OCCO2 | -29.58%
50 | CN(C)Cc1nc2c(o1)CN(S(=O)(=O)c1cccs1)C2 | -0.45%
51 | CN1CCc2nc(C3CCCN(S(=O)(=O)N4CCCC4)C3)ncc2C1 (stereo not drawn) | -1.51%
52 | Cc1n[nH]c(C2CN(C(=O)CCc3cscn3)CCO2)n1 (stereo not drawn) | -4.43%
53 | CNC(=O)C(C)NC(=O)c1cc(COc2ccc(OC)cc2Cl)[nH]n1 (stereo not drawn) | 55.36%
